# PubChem BioAssay
# Assay: anti-His antibody binders, primary screen, artefact control for SMM control protein annotation, biochemical, small-molecule microarray, 635 nm fluorescence (AID 1128);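 note: score merges feature fluorescence with signal-to-noise for each printed compound spot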
# Conditions: anti-His Alexa647 antibody binding, higher = more signal
row,Structure (SMILES),composite z-score
1,CC(C)[Si](C#C[Si](C(C)C)(C(C)C)C(C)C)(O[C@H](C)c1cn(Cc2cccc(Cl)c2)nn1)C(C)C,0.604
2,CC(C)(C)OC(=O)CC[C@]1(C(=O)N2CCCCC2)N=C(c2ccc(OCCCO)cc2)O[C@H]1c1ccccc1CN=[N+]=[N-],3.05
3,CCOC(=O)C[C@H]1[C@H](OC(=O)Cc2ccc3c(c2)OCO3)[C@@H](NC(=O)c2ccccc2)c2cc(OCCCO)ccc2N1C(=O)c1ccc2ccccc2n1,0.0936
4,CC(C)CCC[C@@H](C)[C@H]1CC[C@@]2(C)C3=C(CC[C@]12C)[C@@]1(C)CC[C@H](OC(=O)c2ccc(N)cc2)C(C)(C)C1CC3 (stereo partly drawn),0.467
5,C=CCC(OC(C)=O)[C@@H]1[C@@H](N(Cc2cccc3ccccc23)C(=O)c2ccc(C)cc2)c2cc(OCCCO)ccc2N1C(=O)c1ccc2ccccc2c1 (stereo partly drawn),-0.204
6,COC(=O)C(CC#Cc1ccc2c(c1)[C@]1(C(=O)N2)[C@H](c2ccccc2OCCO)N2[C@H](c3ccccc3)[C@H](c3ccccc3)OC(=O)[C@H]2[C@@H]1C(=O)Nc1nc2ccccc2s1)C(=O)OC,0.35
7,C=CCOC(=O)[C@@H]1[C@H]2C(=O)O[C@H](c3ccccc3)[C@H](c3ccccc3)N2[C@H](c2ccc(OCCOC(=O)[C@@H]3C[C@@H]4C(=O)N5CCC[C@H]5C(=O)N4[C@@H]3c3cccc(OCCO)c3)cc2)[C@@]12C(=O)Nc1ccc(I)cc12,1.16
8,COc1ccc(C(=O)Nc2ccc(CN3C(=O)[C@]4(O[C@H](CCn5cc([C@H](O)c6ccccc6)nn5)[C@@H]([Si](C)(C)c5ccc(OC)cc5)[C@@H]4C)c4ccccc43)cc2)cc1,-0.271
